From PubChem
This is a sample that favours compounds with a hit; in the whole collection about 2.4% have one here.
C diff HTS: C. difficile growth inhibitors, primary screen, HTS | AID 1259249, 2017 | 0.25% of 86,000 active | growth activity, negative = inhibition, % at 16 µg/mL (by protocol) | Clostridium difficile clinical isolate growth, OD600, 24 h; active compounds read low;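 active means mean growth activity at or below -80% and every replicate also at or below -80%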;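 further: 0% = DMSO wells and -100% = levofloxacin 16 µg/mL wells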
Pf Dd2 inh: P. falciparum Dd2 growth inhibitors, primary screen, SYBR Green fluorescence, single dose replicates; 2.3% of 94,000 active; AID 1159554, 2015; activity change, % at 10 µM; 72 h; active compounds read low; in the data active means activity change below about -80%
Starred values were filed as active, the others as inactive.

Screening COc1ccc(-c2cnc3c(c2)C(=O)N([C@H](C)CO)C[C@H](C)[C@@H](CN(C)S(=O)(=O)c2ccc(OC)cc2)O3)cc1 returned Pf Dd2 inh -69.7.
`C[C@@H]1CN([C@@H](C)CO)C(=O)c2cc(NC(=O)Nc3ccc(F)cc3)ccc2O[C@@H]1CN(C)S(=O)(=O)c1cn(C)cn1` gave C diff HTS 0.1 and Pf Dd2 inh 31.7.
COc1ccc(CN(C)C[C@@H]2OCCCC[C@H](C)Oc3ccc(NC(=O)Nc4ccc(F)cc4)cc3C(=O)N([C@@H](C)CO)C[C@@H]2C)cc1 was read as C diff HTS 5.7 and Pf Dd2 inh inconclusive.
For C[C@@H]1CN([C@@H](C)CO)C(=O)Cc2cc(NS(=O)(=O)c3cn(C)cn3)ccc2O[C@H]1CN(C)Cc1ccc(-c2ccccc2)cc1 the results were C diff HTS 4.7 and Pf Dd2 inh -16.6.
For COc1ccc2c3c(n(C)c2c1)[C@@H](CO)N(C(=O)C1CCCC1)CC31CN(C(=O)Nc2cccc(F)c2)C1 the results were C diff HTS 8.9 and Pf Dd2 inh -88.2*.
CC(C)(O)C#Cc1ccc([C@H]2[C@H]3CN(Cc4ccccc4F)CCCCN3[C@H]2CO)cc1 was read as C diff HTS 4.2 and Pf Dd2 inh -22.0.
`COc1cccc(C#Cc2ccc([C@@H]3[C@@H](C#N)N(C(=O)C4CCCC4)[C@@H]3CO)cc2)c1` gave C diff HTS -0.5 and Pf Dd2 inh -47.2.
`COc1cccc(CNC(=O)C[C@H]2CC[C@H](NC(=O)C3CC3)[C@H](CO)O2)c1` gave C diff HTS 0.3 and Pf Dd2 inh 0.4.
For C[C@@H]1CCCCO[C@H](CN(C)Cc2ccc(Cl)c(Cl)c2)[C@@H](C)CN([C@@H](C)CO)C(=O)c2cc(NS(=O)(=O)c3ccc(F)cc3)ccc2O1 the results were C diff HTS 29.1 and Pf Dd2 inh -48.4.
COc1ccc(NC(=O)Nc2ccc3c(c2)CC(=O)N([C@@H](C)CO)C[C@@H](C)[C@H](CN(C)S(C)(=O)=O)O3)cc1 was read as C diff HTS -2.5 and Pf Dd2 inh 5.8.
Screening COc1cccc(S(=O)(=O)N(C)C[C@H]2OCc3ccccc3-c3c(n(C)c4ccccc34)C(=O)N([C@@H](C)CO)C[C@H]2C)c1 returned C diff HTS -9.8 and Pf Dd2 inh -74.9.
For C[C@@H]1CN([C@H](C)CO)C(=O)c2cc(NC(=O)c3ccncc3)ccc2O[C@@H](C)CCCCO[C@H]1CN(C)C(=O)Nc1cccc2ccccc12 the results were C diff HTS 5.1 and Pf Dd2 inh -74.7.
`CN(C)C(=O)c1cccc(-c2ccc(C3[C@@H]4CN(Cc5ccccc5F)C[C@H]3N4)cc2)c1` (stereo partly drawn) gave C diff HTS 59.3 and Pf Dd2 inh -54.7.
Screening COc1ccc(CN(C)C[C@H]2OCCCC[C@H](C)Oc3ccc(NS(=O)(=O)c4ccc(OC)cc4)cc3C(=O)N([C@@H](C)CO)C[C@H]2C)cc1 returned C diff HTS -18.8 and Pf Dd2 inh -83.2*.
COCC(=O)Nc1ccc2c(c1)C(=O)N(C)[C@@H]1CC[C@@H](CC(=O)NCc3ccc(OC)cc3)O[C@H]1CO2 was read as C diff HTS 0.3 and Pf Dd2 inh -1.7.
Screening C[C@H](CO)N1C[C@H](C)[C@@H](CN(C)C(=O)Cc2ccccc2)OCc2ccccc2-c2c(n(C)c3ccccc23)C1=O returned C diff HTS 30.5 and Pf Dd2 inh -81.1*.
`CN1CCN(C(=O)c2cc3c(c(-c4cccc(C#CCC5CCCC5)c4)n2)[C@@H](CCO)N(S(=O)C(C)(C)C)C3)CC1` (stereo partly drawn) gave Pf Dd2 inh -70.3.
`C/C=C/c1cnc2c(c1)C(=O)N([C@@H](C)CO)C[C@@H](C)[C@H](CN(C)C(=O)C1CC1)O2` gave C diff HTS -4.3 and Pf Dd2 inh 40.1.
COc1ccc(S(=O)(=O)N(C)C[C@H]2OCCCC[C@@H](C)Oc3ccc(NC(=O)c4ccccc4)cc3C(=O)N([C@H](C)CO)C[C@@H]2C)cc1 was read as C diff HTS 16.7 and Pf Dd2 inh -44.5.
C[C@H](C(=O)N(C)C[C@@H]1OCc2ccccc2-c2c(n(C)c3ccccc23)C(=O)N([C@H](C)CO)C[C@H]1C)c1ccccc1 was read as C diff HTS 6.3 and Pf Dd2 inh -75.2.
For COc1ccc(CN(C)C[C@@H]2Oc3c(NC(=O)c4ccc(-c5nccs5)cc4)cccc3C(=O)N([C@H](C)CO)C[C@@H]2C)cc1 the results were C diff HTS 13.8 and Pf Dd2 inh -41.8.
C[C@@H]1CCCCO[C@H](CN(C)C(=O)Nc2ccc(F)cc2)[C@H](C)CN([C@H](C)CO)C(=O)c2cc(NC(=O)C3CCCCC3)ccc2O1 was read as C diff HTS 2.5 and Pf Dd2 inh -81.2*.
Screening COCC(=O)N1CC2(C1)CN(Cc1ccccn1)[C@@H](CO)c1[nH]c3cc(OC)ccc3c12 returned C diff HTS 3.3 and Pf Dd2 inh -82.2*.
For OC[C@@H]1[C@@H](c2ccc(-c3ccccc3)cc2)[C@H]2CN(CCC(F)(F)F)CCCCN12 the results were C diff HTS 23.9 and Pf Dd2 inh -71.5.
`C/C=C/c1ccc([C@H]2[C@@H](CN(C)S(C)(=O)=O)N(C(C)=O)[C@H]2CO)cc1` gave C diff HTS -2.7 and Pf Dd2 inh -4.4.
Screening C[C@@H]1CCCCO[C@H](CN(C)C(=O)Nc2cccc3ccccc23)[C@@H](C)CN([C@@H](C)CO)C(=O)c2cc(NS(=O)(=O)c3ccccc3)ccc2O1 returned C diff HTS -22.8 and Pf Dd2 inh -87.8*.
For Cc1ccccc1S(=O)(=O)N(C)C[C@@H]1OCc2ccccc2-c2ccccc2C(=O)N([C@H](C)CO)C[C@H]1C the results were C diff HTS -5.6 and Pf Dd2 inh 3.0.
Screening CO[C@@H]1CN(C)C(=O)c2ccc(NC(=O)Nc3c(C)noc3C)cc2OC[C@@H](C)N(CC2CC2)C[C@@H]1C returned Pf Dd2 inh 3.0.
Screening Cc1noc(C)c1NC(=O)N(C)C[C@@H]1Oc2ccc(NC(=O)CCCCCC(=O)Nc3ccccc3N)cc2CC(=O)N([C@H](C)CO)C[C@H]1C returned C diff HTS -6.7 and Pf Dd2 inh 1.6.
Screening C[C@H]1CN([C@@H](C)CO)C(=O)c2cc(NC(=O)Nc3ccc(C(F)(F)F)cc3)ccc2O[C@H]1CN(C)CC1CCCCC1 returned C diff HTS 1.7 and Pf Dd2 inh -48.1.
`COc1ccc(NC(=O)Nc2ccc3c(c2)C(=O)N([C@@H](C)CO)C[C@H](C)[C@H](CN(C)Cc2ccc(C(F)(F)F)cc2)OCCCC[C@@H](C)O3)cc1` gave C diff HTS 10.0 and Pf Dd2 inh -29.6.
Screening COc1ccc(CN(C)C[C@H]2OCCCC[C@H](C)Oc3ccc(NC(=O)Nc4ccc(F)cc4)cc3C(=O)N([C@H](C)CO)C[C@H]2C)cc1 returned C diff HTS 18.2 and Pf Dd2 inh -81.2*.
For C[C@@H]1CCCCO[C@@H](CN(C)CC2CCCCC2)[C@H](C)CN([C@H](C)CO)C(=O)c2cc(NC(=O)Nc3ccc(C(F)(F)F)cc3)ccc2O1 the results were C diff HTS -103.6* and Pf Dd2 inh -80.9*.
For Cc1noc(C)c1NC(=O)N[C@@H]1C=C[C@H](CC(=O)N2CCN(C)CC2)O[C@H]1CO the results were C diff HTS 2.0 and Pf Dd2 inh 5.0.
Screening Cc1cccc(-c2ccc(C3[C@@H]4CN(Cc5ccccc5F)C[C@H]3N4)cc2)c1 (stereo partly drawn) returned C diff HTS -97.9* and Pf Dd2 inh 7.3.
`Cc1ccc(S(=O)(=O)N(C)C[C@H]2Oc3ccc(NC(=O)CCCCCC(=O)Nc4ccccc4N)cc3C(=O)N([C@H](C)CO)C[C@@H]2C)cc1` gave C diff HTS 5.9 and Pf Dd2 inh -70.0.
